The values below come from PubChem BioAssay (NCI).

About 83,000 compounds went through this panel and 20% of them were active in at least one assay; those are over-represented in the sample as a whole.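 48-hour exposure, single concentration, 96-well plates; percent growth endpoint where 0 means no net growth. Active: below 10.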 A number with no mark means an inactive call. The source made the active and inactive calls.

For the assay, the system named is HL-60(TB) leukemia. Kind of assay: NCI-60 one-dose screen, 48 h (100 = growth as untreated, 0 = no growth, -100 = all killed). The following applies: 10 µM unless noted.
In the case of `CC(C)c1[nH]nc2c(NCc3ccc(-c4ccccn4)cc3)nc(SCCN)nc12`, the growth was -24.4% (active).
For the compound `COc1ccc(-c2cc3c(OC)c(OC)c(OC)cc3oc2=O)cc1`, the growth was 36.5%.
To `COc1cc(-c2nc(-c3nnc(-c4ccccc4Cl)o3)c3ccccn23)cc(OC)c1OC` belongs 67.1%; to `CCOC(=O)C/C(=N\Nc1cc(=O)[nH]c2ccc(OC)cc12)C(=O)OCC`, 94%.
The figure for `COc1ccc(CN2c3ccccc3Oc3ccccc32)cc1F` is 54.1%; for `CS(=O)(=O)Nc1cccc(-c2ccc3ncnc(Nc4ccc(F)c(Cl)c4)c3c2)c1` it is 24.8%.
`Cc1cccc(N2C(=O)/C(=C/C(Cl)=C/c3ccc([N+](=O)[O-])cc3)SC2=S)c1C`: the growth was -13.3% (active).
For `Cc1cccc(N2CCN(C(=S)c3ccc4c(c3)OCO4)CC2)c1`, the growth is -20% (active).
The figure for `COc1ccc2c(c1)nnc1c3cccnc3[nH]c21` is -31.4% (active); for `C/C(=C\c1ccc([N+](=O)[O-])cc1)C(=O)O` it is 105%.
The figure for `COC1OC(CO)C(OC)C(O)C1O` (stereo not given) is 103%; for `Cc1nc2c(nnn2-c2ccccc2)c2nc(-c3ccc(Cl)cc3)oc(=O)c12` it is 98.8%.
With `O=C(CSc1ccc(Cl)cc1)Nc1ccc(-c2nc3ccccc3s2)c(Cl)c1`, the growth was 63.4%.
For the compound `COc1ccc(-c2nnc(SCC(=O)c3ccccc3)o2)cc1`, the growth is 80.5%.
The figure for `Cn1cc(-c2nc3c(F)cc4[nH]ncc4c3c3c2CCCC3)c(C(F)(F)F)n1` is -11.2% (active); for `O=C1/C(=C/c2ccc(C(F)(F)F)cc2)COc2ccc(O)c(O)c21` it is -26.1% (active).
Consider `CC(=O)Nc1cccc(-n2c(=O)n(C3CC3)c(=O)c3c(Nc4ccc(I)cc4F)n(C)c(=O)c(C)c32)c1`, for which the growth was 27.1%.
For `Cn1ccc(=O)c(S(N)(=O)=O)c1`, the growth is 96.4%.
To `Oc1ccccc1C=Nc1ccc(N2CCN(c3ccccc3)CC2)cc1` belongs 54.6%; to `O=C(Oc1ccc[nH]c1=O)c1cccc(Cl)c1`, 87.6%; to `O=C1/C(=C/c2ccc(F)cc2)C=C(c2ccccc2)N1CCc1ccccc1`, 81%.
For `O=C1C2C(c3cccs3)C=C(c3ccc(Cl)cc3)N2C(=S)N1c1ccccc1` (stereo not given), the growth was 99.8%.
`CCN(CC)CCC(CNc1ccnc2cc(Cl)ccc12)c1ccccc1` (stereo not given): the growth was 58.5%.
To `COc1ncc(-c2ccc3nccc(C#CCCCCC(=O)O)c3c2)cc1NS(=O)(=O)c1ccc(F)cc1F` belongs 26.8%.
Consider `O=S(=O)(c1ccccc1)n1cc2c(c1-c1ccccc1)CCc1sc(Nc3ccccc3)nc1-2`, for which the growth is 94.1%.
